Screens: PubChem BioAssay, National Center for Advancing Translational Sciences (NCATS)
A selection: hits, their analogues and other compounds. The true share with any hit is near 7.9%.
KB-V1 cytotox = kills drug-selected multidrug resistant KB-V1 cells; Potency, µM (series often up to 46.1 µM), hits mostly cytotoxic; 400,000 compounds, 3.4% hits; KB-V1 MDR cells viability, CellTiter-Glo, 72 h; note: % is set by controls: 0 for no effect and ±100 for the full control effect; nearly all actives have a fitted effect of over 60% in size
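Cytotoxicity via CellTiter-Glo luminescence after 72 h compound exposure at 37 degrees C. Cells: drug-selected KB-V1 line, DMEM phenol-red free plus 10% FBS. Compounds tested at multiple concentrations; normalized data fitted to concentration-effect curves.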
HT1080NT lethal = kills 2HG-producing HT-1080-NT fibrosarcoma cells; HT-1080-NT fibrosarcoma viability, CellTiter-Glo ATP luminescence, 48 h; Potency, µM (series often up to 46.1 µM), without a hit: at the top dose activity, negative = less viability, actives largely listed as cytotoxic; 360,000 compounds, 1.6% hits; AID 686970;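 note: NT is the 2HG producing partner of a matched IDH1 knockdown line; 0% = DMSO-treated cells and -100% = media-only wells without cells; nearly all actives have a fitted effect of over 55% in size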
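HT-1080-NT fibrosarcoma cells (2HG-overproducing), 750 cells/well in RPMI with 5% FBS, dosed after 2 h and incubated 48 h at 37C. CellTiter-Glo luminescence normalized to DMSO and no-cell wells; concentration-response curves fitted and classed.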
MCF10A rerep = inducers of DNA re-replication in MCF 10A breast cells | MCF 10A DNA re-replication, Hoechst nuclear intensity, 48 h | Potency, µM (titrated, usually from 46.1 µM), for inactives: top-dose activity, positive = re-replication, hits mostly activators | 350,000 compounds, 2.9% hits | AID 624296; note: % of control where 0% means no effect; nearly all actives have a fitted effect of over 50% in size
HT1080 IDH1KD tx = kills HT-1080 cells with IDH1 knockdown; Potency, µM (doses to about 46.1 µM), inactives show top-dose activity, negative = toxicity, actives largely listed as cytotoxic; HT-1080 IDH1 knockdown viability, ATP luminescence, 48 h; AID 686971; 360,000 compounds, 2% hits;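 note: 0% = DMSO wells and -100% = cell-free medium wells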
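IDH1KD HT-1080 cells, 750/well, RPMI + 5% FBS; compound pinned after 2 h settling; 48 h, 37 °C; CellTiter-Glo luminescence; % activity normalised to DMSO and no-cell wells; curves fitted, classed by r2 and efficacy.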
SW480 rereplic = DNA re-replication induction in SW480 cells; SW480 DNA re-replication, Hoechst DNA content imaging, 48 h; Potency, µM (highest dose often 46.1 µM), for inactives: top-dose re-replication activation, hits mostly activators; 340,000 compounds, 1.8% hits; note: % of control where 0% means no effect; nearly all actives have a fitted effect of over 55% in size
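Treated cells incubate 48 hr (37 C, 5% CO2), are stained 40 min with Hoechst, and nuclear fluorescence is enumerated; a rise in nuclei with high DNA signal marks re-replication.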
KB-3-1 cytotox = KB-3-1 parental cell cytotoxicity; Potency, µM (top dose mostly 46.1 µM), hits mostly cytotoxic; 400,000 compounds, 1.4% hits; KB-3-1 viability, CellTiter-Glo ATP luminescence, 72 h; note: % is set by controls: 0 for no effect and ±100 for the full control effect; nearly all actives have a fitted effect of over 60% in size
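72 h, 37 °C compound treatment of KB-3-1 parental cells; CellTiter-Glo added, 10 min, luminescence read. Data corrected against DMSO-only plates and normalized before curve fitting.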
The depositor's hits bear a star; i = inactive; ? = inconclusive; nt = no result shown; ! = not confirmed by another sample; [ ] = dose if it differs, or a comment. Calls come from the whole dose curve; as a rule, active = well fitted curve in the direction sought with a large enough effect; inconclusive = small, poorly fitted or top-dose-only effect, or another doubt; inactive = no such curve, though single readings can be large; an effect the other way counts as inactive or inconclusive. Potency is the fitted concentration of half-maximal effect.

SMILES | KB-V1 cytotox | HT1080NT lethal | MCF10A rerep | HT1080 IDH1KD tx | SW480 rereplic | KB-3-1 cytotox
C[C@H](CO)N1C[C@H](C)[C@@H](CN(C)S(=O)(=O)c2cccs2)Oc2c(NC(=O)Nc3ccccc3)cccc2C1=O | i | -3% | -2% | -8% | -12% | i
Cc1ccc(-n2c(SCC(=O)NCc3ccco3)nnc2-c2cccnc2)c(C)c1 | 21µM* | 23% | 8% | 13% | 20% | i
CCSc1nnc(-c2sc3nnc(-c4ccccc4)c(-c4ccccc4)c3c2N)o1 | i | 27% | 3.3µM* | 16% | ? | i
CC1=CC(C)(C)NC(=S)N1c1cccc(C)c1 | i | 8.9µM*! | ? | 8.9µM*! | 22% | i
COc1cccc(-c2cc3nc(-c4ccccc4)cc(=O)n3[nH]2)c1 | 4.6µM* | 1.5µM* | ? | 1.3µM* | 22% | 5.8µM*
O=C(CCN1CCCCC1)c1ccccc1 | i | 10% | ? | 3% | ? | i
Cc1cc(C)c(C)c(S(=O)(=O)N2CCC(C(=O)NCC(c3ccccc3)N(C)C)CC2)c1C (stereo unspecified) | i | ? | ? | 18µM* | 177% | i
CCc1ccc(-n2cccc2/C=C2/C(=N)N3C(=NC2=O)SN=C3S(C)(=O)=O)cc1 | i | -10% | ? | -9% | 0% | i
CC1Cc2ccccc2N1C(=O)c1ccnc(C(C)(C)C)c1 (stereo unspecified) | i | 5% | 23% | 11% | 2% | i
COC(=O)c1ccc(Oc2nc(SC)nc(N(C)C)n2)cc1 | i | 2% | 2% | 0% | -11% | i
Cc1ccc(NNC(=O)c2snnc2C)cc1Cl | i | -3% | 1% | -7% | 2.3µM* | i
COC(=O)[C@@]12C[C@@H](CC(=O)NCc3cccs3)C(=O)N(CCc3ccc(OC)c(OC)c3)C1=CCC(C)(C)C2 | ? | -16% | nt | -16% | nt | i
CCCCc1c(C)c(C#N)c2[nH]c3ccccc3n2c1=O | ? | -5% | 18µM* | -7% | -1% | ?
CN(C)C(CNS(=O)(=O)c1cc([N+](=O)[O-])ccc1Cl)c1ccco1 (stereo unspecified) | i | -1% | 2% | -4% | 2% | i
CCOc1ccc(NC(=O)Nc2cc(C(C)C)c(O)cc2C)cc1 | i | -12% | 10% | 0% | 2% | i
CC(=O)c1cccc(NC(=O)c2cccc(N3C(=O)c4ccccc4C3=O)c2)c1 | i | 6% | 13% | -4% | -7% | i
COc1ccccc1NC(=O)CCCC(=O)OCC(F)(F)C(F)F | i | -1% | 28% | -2% | 0% | i
C/C(=N/NC(=S)Nc1cccc(C)c1)c1cccc([N+](=O)[O-])c1 | ? | -4% | 7% | 1% | -8% | i
O=C(c1ccccc1)N1CCCc2ccccc21 | i | 1% | -3% | 2% | -1% | i
CCOC(=O)C1=C(C)Nc2ccccc2N/C1=N\S(=O)(=O)c1cccc(Cl)c1 | ? | -7% | 1% | 5% | -27% | i
CC(=O)Oc1ccc(C2C3=C(CC(C)(C)CC3=O)Nc3cc4c(cc32)OCCO4)cc1 (stereo unspecified) | i | -2% | -4% | 0% | 2% | i
COc1cc(CNCc2c[nH]c3ccccc23)cc(OC)c1 | 7.3µM* | ? | ? | -21% | 6% | i
CCOc1cccc2sc(N(CCCN(C)C)C(=O)c3ccc(S(=O)(=O)N4CCCCCC4)cc3)nc12 | nt | -17% | 5% | 0% | 3% | nt
COC(=O)c1cccc(NC(=O)CCCOc2ccccc2)c1 | i | -3% | 5% | -1% | -1% | i
COc1ccc(OC)c(/C=C/C(=O)OCC(=O)N2CCCC2)c1 | i | 9% | -4% | 0% | 1% | i
SMILES | KB-V1 cytotox | HT1080NT lethal | MCF10A rerep | HT1080 IDH1KD tx | SW480 rereplic | KB-3-1 cytotox
O=C(NCC(c1ccco1)N1CCN(c2ccc(F)cc2)CC1)C1CCCCC1 (stereo unspecified) | ? | 0% | 2% | -9% | -7% | i
CCCCCCCCCCCCCCCC[n+]1ccc(C)c2ccccc21 | 13µM* | nt | nt | nt | nt | 3.7µM*
O=C(Nc1nnc(-c2ccc(Br)cc2)o1)c1cccc(N2C(=O)CCC2=O)c1 | i | -10% | 11% | -14% | -5% | i
CCN(C(=O)COC(=O)c1cc(-c2cccc3ccccc23)nc2ccccc12)C1CCS(=O)(=O)C1 (stereo unspecified) | 18µM* | -1% | 4% | -10% | 11% | i
Oc1ccc(CNc2ccc(F)cc2)c2cccnc12 | i | 18µM* | 23µM* | 18µM* | ? | ?
COc1ccc(Nc2ccnc(Nc3ccc(OC)cc3)n2)cc1 | 16µM* | 23µM* | 23µM* | 21µM* | ? | ?
COC(=O)c1ccc(-c2nc3ccc(C)cc3o2)cc1 | ? | -10% | ? | ? | 7.3µM* | ?
CCOc1cc(/C=C/c2nc3cc(C)c(C)cc3s2)ccc1OCC(=O)N1CCOCC1 | 10µM* | 4% | 13µM* | 13% | ? | i
CCn1c(=O)[nH]c(=O)c2c(N)c(C(=O)c3ccccc3OC)sc21 | 23µM* | 2% | 1% | 10% | -32% | i
Nc1nc(=S)c2ncn(C3OC(CO)C(O)C3O)c2[nH]1 (stereo unspecified) | 1µM* | 15µM* | ? | 21µM* | 8% | 5.8µM*
CN1CCN(CCNC(=O)c2cnn(-c3cccc(Cl)c3)c2C2CCN(C(=O)OC(C)(C)C)CC2)CC1 | i | nt | nt | nt | nt | i
COc1cc(/C=c2\s/c(=C\C(=O)C(C)(C)C)[nH]c2=O)cc(OC)c1OC | ? | -24% | 18µM* | -26% | 4.1µM* | i
COc1ccc(C(=O)CN2CCN(CCN3C(=O)c4cccc5cccc(c45)C3=O)CC2)cc1 | i | -27% | 23% | -30% | ? | i
Cn1nnnc1Sc1ncnc2scc(-c3cccs3)c12 | ? | nt | 10µM* | nt | ? | ?
CCCCNC(=O)c1ccc2c(c1)N(Cc1ccc(F)cc1)C(=O)c1ccccc1S2=O (stereo unspecified) | ? | nt | nt | nt | nt | i
Cc1ccc(NC(=O)[C@H](NC(=O)[C@@H]2Cc3ccccc3CN2)c2ccccc2)cc1C | i | -4% | 26µM* | -7% | -3% | i
COc1cccc(CN2CCN(Cc3cccc(Oc4ccccc4)c3)CC2)c1OC | i | -23% | 15µM* | -30% | 23µM* | i
COc1ccc(OC)c(/C=C/C(=O)N2C(=O)c3cccc(N)c3C2=O)c1 | ? | ? | 18µM* | 16µM* | ? | ?
Cc1ccccc1C(=O)NC1CCN(Cc2nnnn2Cc2ccc(F)cc2)CC1 | 21µM* | 5% | 2% | -2% | -6% | i
CN(C)c1ccc(C(CN)c2c[nH]c3ccccc23)cc1 (stereo unspecified) | i | -23% | 20% | -10% | i[1.84 µM] | i
